From PubChem BioAssay (Tox21)
Results filed as inconclusive are left out. The source made the active and inactive calls. Unless noted, calls follow the shape of the dose curve; as a rule, active = well fitted cell-killing curve with a large enough effect in the repeat runs; inconclusive = weak or mixed curves, or effect the other way; inactive = no such curve, though single readings can be large or run the other way.

Experiment: qHTS assay to identify small molecule antagonists of the progesterone receptor (PR) signaling pathway - cell viability counter screen (AID 1346798); also: nearly all actives have a fitted effect of over 50% in size
Conditions: PR-UAS-bla HEK293T viability, CellTiter-Glo luminescence, 16 h; series mostly up to 92.4 µM; activity change, negative = cytotoxicity: at the top concentration
How it was run: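 PR-UAS-bla HEK293T cells in medium with 2% charcoal-stripped FBS were treated with compounds plus R5020 for 16 hr at 37C. Cell viability was then read by CellTiter-Glo luminescence after 30 min at room temperature in the same wells.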
% is scaled to controls: 0 for no effect and ±100 for the full control effect; potency is read from the fitted curve at half-maximal effect.

| Structure (SMILES) | activity change, negative = cytotoxicity | Potency |
| --- | --- | --- |
| O=C(CCS)OCC(COC(=O)CCS)(COC(=O)CCS)COC(=O)CCS | 2.91% (inactive) | – |
| C/C(C=O)=C\c1ccccc1 | -5.88% (inactive) | – |
| O=C(O)CCS | 2.32% (inactive) | – |
| CC1C(C)(C)C2=C(C(=O)CCC2)C1(C)C (stereo not drawn) | 11.6% (inactive) | – |
| CC(C)CC(O)CC(C)C | 6.5% (inactive) | – |
| CCCCCc1ccco1 | -0.858% [at 42.5 µM] (inactive) | – |
| NC(=O)c1ccccc1[N+](=O)[O-] | 6.11% (inactive) | – |
| O=C(O)c1cccc(C[C@@H]2COc3ccc(OCc4nc5cc(F)ccc5s4)cc3[C@@H]2O)c1 | -0.109% (inactive) | – |
| CCCCCC | -7.24% (inactive) | – |
| CC(C)(C(=O)c1cccnc1)c1cccnc1 | 29.5% [at 42.5 µM] (inactive) | – |
| Cc1cc(CCC(=O)OCCOCCOCCOC(=O)CCc2cc(C)c(O)c(C(C)(C)C)c2)cc(C(C)(C)C)c1O | -1.27% (inactive) | – |
| O=C(O)CO | 2.77% (inactive) | – |
| O=C(O)CCC(=O)OC[C@@H](NC(=O)C(Cl)Cl)[C@H](O)c1ccc([N+](=O)[O-])cc1 | -4.41% [at 42.5 µM] (inactive) | – |
| Nc1ccc(N=Nc2ccc(N)cc2)cc1 | 13.7% [at 42.5 µM] (inactive) | – |
| CC(C)(C)CCCCCCOC(=O)c1ccccc1C(=O)OCCCCCCC(C)(C)C | 0.81% (inactive) | – |
| CC(C)C(=O)OCCOc1ccccc1 | 4.29% (inactive) | – |
| CCCCCCCCCCCCCCN(C)C | 2.26% [at 18.9 µM] (inactive) | – |
| BrC(Br)C(Br)Br | 3.13% (inactive) | – |
| COc1cc(NS(=O)(=O)c2ccc(N)cc2)nc(C)n1 | -2.51% [at 42.5 µM] (inactive) | – |
| COc1ccc(CCN(C)CCCN2CCc3cc(OC)c(OC)cc3CC2=O)cc1OC | -16.8% [at 42.5 µM] (inactive) | – |

| Structure (SMILES) | activity change, negative = cytotoxicity | Potency |
| --- | --- | --- |
| O=NN(CCCl)C(=O)NCCCl | -0.263% [at 42.5 µM] (inactive) | – |
| O=C(Nc1ccc(C(=O)O)c(O)c1)c1ccccc1 | -11.1% [at 42.5 µM] (inactive) | – |
| C=C(C)C(=O)OCCC(F)(F)C(F)(F)C(F)(F)C(F)(F)C(F)(F)C(F)(F)F | 9.31% (inactive) | – |
| CCN(CC)CCOc1ccccc1C(=O)CCc1ccccc1 | – | 11.9 µM (active) |
| CC(C)COC(=O)COc1cc(Cl)c(Cl)cc1Cl | -3.35% (inactive) | – |
| CCOCCC(=O)OCC | -1.07% (inactive) | – |
| O=C(O)c1cc(Cl)cc(Cl)c1O | -23.9% (inactive) | – |
| CC(O)Cn1cnc2c1c(=O)n(C)c(=O)n2C (stereo not drawn) | -0.627% [at 42.5 µM] (inactive) | – |
| COC(=O)CC(C(C)=O)C(=O)OC (stereo not drawn) | 10.5% (inactive) | – |
| CCc1ccc(C)cc1 | 7.52% (inactive) | – |
| Cc1ccc(NC(=O)N(C)C)cc1NC(=O)N(C)C | 25.9% (inactive) | – |
| O=C(O)c1ccc(O)cc1O | -6.41% (inactive) | – |
| OCC(CO)n1cnc(-c2ccc(F)cc2)c1-c1ccnc(Oc2ccccc2)n1 | 5.79% (inactive) | – |
| CC(=O)Oc1cccc(O)c1 | 2.86% [at 42.5 µM] (inactive) | – |
| CC(C)c1ccc(C#N)cc1 | 2.71% (inactive) | – |
| N[C@@H](Cc1cc(I)c(O)c(I)c1)C(=O)O | 0.633% [at 42.5 µM] (inactive) | – |
| CSSc1ccoc1C | -1.59% (inactive) | – |
| CNc1c2c(nn1C)CCCC2 | 0.471% [at 42.5 µM] (inactive) | – |
| ClC1=C(Cl)C1(Cl)Cl | 14.1% (inactive) | – |

Experiment: qHTS assay to identify small molecule agonists of the progesterone receptor (PR) signaling pathway - cell viability counter screen (AID 1346799; calls by dose curve; also: nearly all actives have a fitted effect of over 45% in size)
Conditions: PR-UAS-bla HEK293T viability, CellTiter-Glo luminescence, 16 h; series mostly up to 92.4 µM; activity change, negative = cytotoxicity: at the top concentration
How it was run: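 PR-UAS-bla HEK293T cells, 3,000 per well in medium with 2% charcoal-stripped FBS, were preincubated 6 hr at 37C, then exposed to compounds for 16 hr; viability was read as CellTiter-Glo luminescence after 30 min at room temperature.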

| Structure (SMILES) | activity change, negative = cytotoxicity | Potency |
| --- | --- | --- |
| O=C(CCS)OCC(COC(=O)CCS)(COC(=O)CCS)COC(=O)CCS | -1.78% (inactive) | – |
| C/C(C=O)=C\c1ccccc1 | -0.723% (inactive) | – |
| O=C(O)CCS | 6.48% (inactive) | – |
| CC1C(C)(C)C2=C(C(=O)CCC2)C1(C)C (stereo not drawn) | 4.76% (inactive) | – |
| CC(C)CC(O)CC(C)C | 3.59% (inactive) | – |
| CCCCCc1ccco1 | -1.93% [at 42.5 µM] (inactive) | – |
| NC(=O)c1ccccc1[N+](=O)[O-] | 20.1% (inactive) | – |
| O=C(O)c1cccc(C[C@@H]2COc3ccc(OCc4nc5cc(F)ccc5s4)cc3[C@@H]2O)c1 | 2.12% (inactive) | – |
| CCCCCC | -14.4% (inactive) | – |
| CC(C)(C(=O)c1cccnc1)c1cccnc1 | 9.2% [at 42.5 µM] (inactive) | – |
| Cc1cc(CCC(=O)OCCOCCOCCOC(=O)CCc2cc(C)c(O)c(C(C)(C)C)c2)cc(C(C)(C)C)c1O | 19.6% (inactive) | – |
| O=C(O)CO | 2.54% (inactive) | – |
| O=C(O)CCC(=O)OC[C@@H](NC(=O)C(Cl)Cl)[C@H](O)c1ccc([N+](=O)[O-])cc1 | 4.64% [at 42.5 µM] (inactive) | – |
| Nc1ccc(N=Nc2ccc(N)cc2)cc1 | 15.7% [at 42.5 µM] (inactive) | – |
| CC(C)(C)CCCCCCOC(=O)c1ccccc1C(=O)OCCCCCCC(C)(C)C | -1.72% (inactive) | – |
| CC(C)C(=O)OCCOc1ccccc1 | 0% (inactive) | – |
| CCCCCCCCCCCCCCN(C)C | 0% [at 19 µM] (inactive) | – |
| BrC(Br)C(Br)Br | 0.549% (inactive) | – |
| COc1cc(NS(=O)(=O)c2ccc(N)cc2)nc(C)n1 | 5.72% [at 42.5 µM] (inactive) | – |
| COc1ccc(CCN(C)CCCN2CCc3cc(OC)c(OC)cc3CC2=O)cc1OC | 0% [at 42.5 µM] (inactive) | – |

| Structure (SMILES) | activity change, negative = cytotoxicity | Potency |
| --- | --- | --- |
| O=NN(CCCl)C(=O)NCCCl | -8.41% [at 42.5 µM] (inactive) | – |
| O=C(Nc1ccc(C(=O)O)c(O)c1)c1ccccc1 | -3.25% [at 42.5 µM] (inactive) | – |
| C=C(C)C(=O)OCCC(F)(F)C(F)(F)C(F)(F)C(F)(F)C(F)(F)C(F)(F)F | 5.24% (inactive) | – |
| CCN(CC)CCOc1ccccc1C(=O)CCc1ccccc1 | – | 9.44 µM (active) |
| CC(C)COC(=O)COc1cc(Cl)c(Cl)cc1Cl | 0.17% (inactive) | – |
| CCOCCC(=O)OCC | -2.18% (inactive) | – |
| O=C(O)c1cc(Cl)cc(Cl)c1O | -27.9% (inactive) | – |
| CC(O)Cn1cnc2c1c(=O)n(C)c(=O)n2C (stereo not drawn) | -0.923% [at 42.5 µM] (inactive) | – |
| COC(=O)CC(C(C)=O)C(=O)OC (stereo not drawn) | 1.46% (inactive) | – |
| CCc1ccc(C)cc1 | -10.4% (inactive) | – |
| Cc1ccc(NC(=O)N(C)C)cc1NC(=O)N(C)C | 0.331% (inactive) | – |
| O=C(O)c1ccc(O)cc1O | -14.2% (inactive) | – |
| OCC(CO)n1cnc(-c2ccc(F)cc2)c1-c1ccnc(Oc2ccccc2)n1 | -2.77% (inactive) | – |
| CC(=O)Oc1cccc(O)c1 | 3.75% [at 42.5 µM] (inactive) | – |
| CC(C)c1ccc(C#N)cc1 | -7.39% (inactive) | – |
| N[C@@H](Cc1cc(I)c(O)c(I)c1)C(=O)O | 13.2% [at 42.5 µM] (inactive) | – |
| CSSc1ccoc1C | 10.8% (inactive) | – |
| CNc1c2c(nn1C)CCCC2 | -24% [at 42.5 µM] (inactive) | – |
| ClC1=C(Cl)C1(Cl)Cl | -4.29% (inactive) | – |
